Compound activity (PubChem)
The list is not random: actives were taken first. Their share in the collection is about 21%.
DT40 TDP1 CPT: growth inhibition of DT40 Tdp1-/-;hTDP1 cells with camptothecin (screen for TDP1 inhibitors); Potency, µM (doses to about 46.2 µM), actives largely listed as inhibitors; hit rate 12% among 420,000; chicken DT40 Tdp1-/-;hTDP1 cells + 20 nM CPT, ATP luminescence, 48 h; also: nearly all actives have a fitted effect of over 55% in size
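Cell growth measured by CellTiter-Glo luminescence after a minimum 48 h, 37 C compound exposure with 20 nM CPT in Tdp1-knockout DT40 cells stably expressing hTDP1, seeded 400/well; qHTS titration format.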
RORg inh: ROR gamma (mouse) transcription inhibition; P51450; Drosophila S2 Gal4-RORgamma UAS-luciferase reporter, 20 h; Potency, µM (series often up to 53.6 µM), hits mostly inhibitors; hit rate 5.4% among 310,000; also: nearly all actives have a fitted effect of over 60% in size
Target sequence (P51450 whole entry, looked up, the tested form may be a part): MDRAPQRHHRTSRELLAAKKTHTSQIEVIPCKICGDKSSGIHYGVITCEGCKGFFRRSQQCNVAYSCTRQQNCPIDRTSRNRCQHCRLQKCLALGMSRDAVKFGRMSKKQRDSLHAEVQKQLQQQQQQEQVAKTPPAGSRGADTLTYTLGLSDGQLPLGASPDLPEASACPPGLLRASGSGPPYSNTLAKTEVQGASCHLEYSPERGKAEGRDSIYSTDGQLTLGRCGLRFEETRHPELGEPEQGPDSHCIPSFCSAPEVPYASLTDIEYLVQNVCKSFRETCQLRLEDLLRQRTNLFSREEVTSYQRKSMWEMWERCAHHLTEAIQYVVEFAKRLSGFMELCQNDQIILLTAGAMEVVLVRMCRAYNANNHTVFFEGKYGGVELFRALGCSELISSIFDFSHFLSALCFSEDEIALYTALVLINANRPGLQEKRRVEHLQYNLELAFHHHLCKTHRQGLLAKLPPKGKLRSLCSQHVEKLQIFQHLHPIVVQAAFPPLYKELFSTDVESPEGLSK
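Drosophila Schneider cells stably carrying a metallothionein-driven Gal4 DBD–ROR gamma fusion and a UAS-Photinus luciferase reporter were exposed to compound for 1 hr, then induced with copper sulfate (700 uM final) for 20 hr at ambient temperature before luminescence reading.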
ELG1 repair inh: blocks ELG1-dependent DNA repair in HEK293T cells; HEK293T ELG1-luciferase reporter, luminescence, 16 h; DNA damage induced by 5-fluorouridine; Potency, µM (highest dose often 46.1 µM), usual class: inhibitors; hit rate 2.3% among 330,000; AID 504467; also: nearly all actives have a fitted effect of over 55% in size
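Overnight (16 hr) co-exposure of 2,000 cells/well to 5-fluorouridine and compound at 37 °C preceded detection. Luciferase was quantified via ONE-Glo luminescence; loss of signal denotes inhibition.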
IL1B secr inh: blocks inflammasome-driven IL-1 beta release | activity change, % at 57.5 µM | hit rate 4.7% among 360,000 | AID 743279 | THP-1 LPS/ATP IL-1B secretion, AlphaLISA, 16 h; hits give low values; in the data active = activity change below about -50%; inconclusive = mostly about -30% to -49%
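THP-1 cells pretreated 1 hr with compounds (up to 57.5 uM final), then stimulated with LPS (250 ng/mL final) plus ATP (1.25 mM final); secreted IL-1B measured by AlphaLISA after 16 hr, decreased signal indicating inhibition.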
Gal4-VP16 FLuc: Gal4-VP16 reporter inhibition counter-screen | hit rate 3.5% among 310,000 | Drosophila S2 Gal4-VP16 UAS-luciferase, luminescence, 20 h | AID 2546 | Potency, µM (top dose mostly 53.6 µM), usual class: inhibitors;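 also: Gal4-VP16 expression switched on by copper sulfate through the metallothionein promoter; nearly all actives have a fitted effect of over 50% in size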
DT40 TDP1 no CPT: qHTS for Inhibitors of human tyrosyl-DNA phosphodiesterase 1 (TDP1): qHTS in cells in absence of CPT | Potency, µM (series often up to 46.2 µM), most hits filed as inhibitors | hit rate 15% among 420,000 | DT40 Tdp1-/- hTDP1 cells, no CPT, ATP luminescence, 48 h; also: nearly all actives have a fitted effect of over 55% in size
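Camptothecin absent (DMSO only). Human TDP1-complemented DT40 knockout cells, 400 cells/well, 37 °C for minimum 48 hr; ATP measured via CellTiter-Glo, 30 min dark incubation, luminescence.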
Hits are given with their value; n = inactive; u = inconclusive; x = no result given. Unless noted, calls follow the shape of the dose curve; as a rule, active = well fitted curve in the direction sought with a large enough effect; inconclusive = small, poorly fitted or top-dose-only effect, or another doubt; inactive = no such curve, though single readings can be large; an effect the other way counts as inactive or inconclusive.

SMILES | DT40 TDP1 CPT | RORg inh | ELG1 repair inh | IL1B secr inh | Gal4-VP16 FLuc | DT40 TDP1 no CPT
CCc1ccc(NC(=S)/N=C(\N)Nc2nc(C)c3cc(CC)ccc3n2)cc1 | u | 1.1µM | n | -64 | 7.1µM | u
CN1C(=O)[C@@H]2C[C@@]3([C@@]45C[C@H]6C(=O)N(C)[C@@H](Cc7ccccc7)C(=O)N6[C@@H]4Nc4ccccc45)c4ccccc4N[C@H]3N2C(=O)[C@@H]1Cc1ccccc1 | u | x | u | n | x | u
Cc1cccc(CNC(=O)c2sc(=O)n(Cc3c(C)cccc3C)c2C)c1 | u | x | x | n | x | 23.1µM
C#Cc1ccc(NC(=O)C2(C)CCN2C(=O)CC(c2ccccc2)c2ccccc2)cc1 (stereo unspecified) | 16µM | x | x | n | x | u
O=C1Nc2ccccc2-n2nnnc2C1N1CCN(C(=O)c2ccco2)CC1 (stereo unspecified) | n | x | x | n | x | n
Cc1cccc(NC(=O)C2CCCN(c3nnc(-n4c(C)ccc4C)s3)C2)c1C (stereo unspecified) | 14.6µM | x | x | x | x | 14.6µM
O=C(N[C@H]1CC[C@H](CCNS(=O)(=O)c2ccc(Cl)cc2)O[C@@H]1CO)c1cccc(F)c1 | u | x | x | n | x | u
COc1ccc(CNC(=O)c2cc3c(=O)n(C)c4ccccc4c3n2C)cc1 | n | x | x | x | x | n
COC(=O)C(Cc1ccccc1)NC(=O)c1ccc(NS(=O)(=O)c2ccc3[nH]c(=O)[nH]c3c2)cc1 (stereo unspecified) | n | x | n | n | x | n
O=c1oc2ccccc2c(O)c1C=NCc1ccccn1 | n | 0.562µM | n | n | 1µM | n
CCCNC(=O)C1(C)CCN(Cc2ccc(-c3ccccn3)cc2)C1 (stereo unspecified) | u | x | x | n | x | u
Cc1ccccc1C(=O)NCCc1nnc(SCC(=O)Nc2nc(-c3ccccc3)cs2)n1C | n | n | u | n | u | u
C=CCn1c(-c2ccc(OC)c(OC)c2)n[nH]c1=S | n | 3.2µM | n | n | u | n
C/C=C/Cn1c(SC)nc2c1c(=O)[nH]c(=O)n2C | n | n | n | n | n | u
CCOC(=O)c1sc2cccc(F)c2c1S(=O)(=O)NCc1ccccc1Cl | n | x | x | x | x | n
Cn1c2ccccc2c2cnn(CC(=O)NCCCN3CCN(c4ccccc4F)CC3)c(=O)c21 | u | n | n | n | n | 15µM
COc1ccc(C2C(C#N)=C(N)N(Nc3ccccc3)C3=C2C(=O)CC(C)(C)C3)cc1C (stereo unspecified) | n | n | u | u | n | n
O=C(Nc1cccc(OC(=O)c2ccc(Br)o2)c1)c1ccccc1 | n | n | u | n | n | n
COc1ccc(CNC(=O)/C(C#N)=C2\N=C(NC(=O)c3cccs3)c3ccccc32)cc1 | 25.9µM | n | n | n | n | u
NS(=O)(=O)c1ccc(NS(=O)(=O)c2ccc(NC(=O)c3ccc(-c4ccccc4)cc3)cc2)cc1 | n | n | n | n | u | n
O=C(/C(N=Nc1cccc(C(F)(F)F)c1)=C(/O)c1cccs1)C(F)(F)F | u | u | n | -62 | u | 21µM
CCOc1ccc(NC(=O)CSc2nc(-c3cccs3)cc(C(F)(F)F)c2C#N)cc1 | n | x | x | x | x | n
COc1cccc(Nc2ncc3nc(-c4ccccc4)c(=O)n(C)c3n2)c1 | u | n | x | x | n | n
O=C(CSc1nnc(N2CCCC2)n1-c1cccc(Cl)c1)N1CCN(c2ccccn2)CC1 | u | x | x | n | x | 20.6µM
Cc1cccc(-c2nc3cc(NC(=O)C4CCCO4)ccc3o2)c1 (stereo unspecified) | u | 0.282µM | u | n | u | u
SMILES | DT40 TDP1 CPT | RORg inh | ELG1 repair inh | IL1B secr inh | Gal4-VP16 FLuc | DT40 TDP1 no CPT
O=[N+]([O-])c1cccnc1N1CCCCC1 | n | n | n | n | n | n
CC(C)(C)c1ccc(-n2ncc3c2CCCC3NC(=O)c2cnccn2)cc1 (stereo unspecified) | u | n | u | -81.8 | u | 9.2µM
Cc1ccc(S(=O)(=O)N2CCCCC2)cc1NC(=O)COC(=O)Cc1cccc2ccccc12 | n | u | n | n | n | u
O=C(CCc1ccccc1)Nc1ccc(S(=O)(=O)NC2=NCCCCC2)cc1 | n | x | n | n | x | n
C[C@H](NC(=O)c1nc[nH]c1C(=O)N[C@@H](Cc1ccccc1)C(=O)OCc1ccccc1)c1ccccc1 | u | 4.5µM | n | n | 7.9µM | u
OC[C@@H]1CN(Cc2ccncc2)C[C@H](n2cnc3c(NCc4ccco4)ncnc32)O1 | n | x | x | n | x | u
CCc1sc(C(=O)Nc2ccc(OC)c(S(=O)(=O)N3CCOCC3)c2)cc1C | u | x | 8.2µM | n | x | u
COC(=O)CSc1nc(C)cc(C(F)(F)F)c1C#N | n | n | n | n | n | n
Cc1ccc(CCC(=O)Nc2ccc(N(C)C)cc2)o1 | 16.4µM | 0.562µM | n | n | u | u
